# The full ranking holds about 33,000 sequences; the median of “E-score (-0.5 to 0.5)” is about -0.056, and the highest 2% start at about 0.38. The list comes from a sample in which the highest values are over-represented; it also holds similar and randomly drawn sequences.
# Target: Stb4 (UniProt P50104)
# Assay: PBM E-score (8-mer binding enrichment) (E-score (-0.5 to 0.5)); higher = stronger / more preferred TF binding
# Conditions: protein concentration: 200 nM; construct: GST-DNA-binding domain
# Description: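 Universal 'all 10-mer' protein binding microarrays (Agilent AMADID 015681) probed with GST-tagged S. cerevisiae TFs (full-length or DBD) made by in vitro transcription/translation (PURExpress), about 100-200 nM. Bound TF was detected with fluorescent anti-GST. Each ungapped 8-mer (which stands for itself and its reverse complement) is scored by the PBM enrichment score (E-score), a modified Wilcoxon-Mann-Whitney statistic from -0.5 to +0.5, computed with the Universal PBM Analysis Suite. Scale: above 0.35 generally sequence-specific binding.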
# Chain of UniProt P50104 (P50104 whole entry): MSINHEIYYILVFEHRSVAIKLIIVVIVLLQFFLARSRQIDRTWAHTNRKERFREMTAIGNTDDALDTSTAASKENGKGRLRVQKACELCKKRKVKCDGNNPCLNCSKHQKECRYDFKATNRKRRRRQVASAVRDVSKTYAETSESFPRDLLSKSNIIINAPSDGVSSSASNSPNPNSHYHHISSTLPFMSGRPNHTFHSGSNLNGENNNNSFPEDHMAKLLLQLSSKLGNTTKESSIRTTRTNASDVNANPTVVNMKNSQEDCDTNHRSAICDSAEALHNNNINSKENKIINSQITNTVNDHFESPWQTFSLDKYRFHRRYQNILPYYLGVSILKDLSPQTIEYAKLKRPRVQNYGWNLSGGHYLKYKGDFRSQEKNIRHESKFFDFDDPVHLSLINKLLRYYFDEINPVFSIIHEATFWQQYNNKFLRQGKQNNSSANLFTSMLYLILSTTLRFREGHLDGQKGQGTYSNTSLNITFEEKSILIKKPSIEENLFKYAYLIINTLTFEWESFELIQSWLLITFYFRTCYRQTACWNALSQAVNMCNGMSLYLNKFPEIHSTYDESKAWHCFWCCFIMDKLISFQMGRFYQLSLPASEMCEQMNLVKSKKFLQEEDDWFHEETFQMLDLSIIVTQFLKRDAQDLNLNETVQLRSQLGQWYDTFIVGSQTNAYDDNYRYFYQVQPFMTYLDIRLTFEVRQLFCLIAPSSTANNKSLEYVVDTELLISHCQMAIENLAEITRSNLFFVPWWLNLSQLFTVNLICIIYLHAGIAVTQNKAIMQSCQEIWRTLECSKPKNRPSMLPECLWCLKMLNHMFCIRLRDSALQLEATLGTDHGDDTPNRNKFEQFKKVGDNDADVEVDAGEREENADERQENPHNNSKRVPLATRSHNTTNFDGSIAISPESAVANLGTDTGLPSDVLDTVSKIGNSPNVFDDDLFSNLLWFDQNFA
row,Sequence,PBM E-score
1,GGGATAAC,0.0907
2,ATCTCGCG,-0.0115
3,AGTTTCCC,0.132
4,AATCCGAG,0.407
5,CTACCCAA,-0.209
6,CACGAGAA,-0.167
7,CACCGGAA,0.412
8,GTCGAGGA,-0.239
9,AATGCCGG,0.313
10,ATCTTCCG,0.436
11,GGGATGTA,0.109
12,ATAGCCGG,0.353
13,ACCGCGTG,0.053
14,GTCCCGAC,0.376
15,TACGAGAA,-0.113
16,CCGAAAAC,0.41
17,CCACTCCA,-0.146
18,ACCGGAGG,0.228
19,GCCGAACA,0.393
20,CTCGAATC,-0.207
21,CAGGATAG,-0.0723
22,ACTTCGAG,-0.0152
23,TCCGACGA,0.386
24,ACGGGGGG,-0.228
25,CCTGCCGA,0.359

row,Sequence,PBM E-score
1,CCGCTACA,0.109
2,ATCGGAAC,0.428
3,AGTCCGAC,0.11
4,AACCGGGG,0.164
5,ACCGCTTG,-0.0825
6,CCGATAAG,0.269
7,GCTCAACC,-0.206
8,CGGTGGCC,0.114
9,CCGAGGAA,0.387
10,AGTAGGGG,0.0719
11,CATCTGTC,0.0312
12,GCGAAGTA,-0.0361
13,GTCGGAGA,0.294
14,AAACTGTG,-0.12
15,ACTCGGAT,0.467
16,AGCCGAAA,0.425
17,CACGGACC,0.114
18,ACCGAGAA,0.311
19,AGGATCCG,0.395
20,ATCCGAGC,0.478
21,CCCATTAC,-0.104
22,CCAGACTC,-0.0717
23,ACCGGTTC,0.216
24,CAATGCCA,-0.241
25,GCACCCGA,0.434

row,Sequence,PBM E-score
1,GAGTACTC,-0.00922
2,CCCTATAC,-0.154
3,GGTGCCCA,-0.147
4,TTCCGGAA,0.46
5,ATCGGCAA,0.366
6,CATTTAGA,-0.00372
7,CGCTAGAA,-0.154
8,CCCTCGTC,0.0826
9,ATGCTGTC,-0.134
10,GGAACCGA,0.343
11,AGGACCCC,-0.0529
12,CGGGCCCG,0.419
13,ACTTGCGC,-0.0787
14,GCACTTAC,0.0807
15,CGGACCCG,0.346
16,AGGGTGTA,-0.093
17,CATCCGCA,0.314
18,ACTGATAC,0.0597
19,TGCGAACA,-0.144
20,CCCGAAAC,0.339
21,AATAGTCT,-0.236
22,GCCCATTA,-0.168
23,GGCGCCGA,0.317
24,CGAGTAAC,0.166
25,ATGTAGCC,0.136

row,Sequence,PBM E-score
1,CCGCTCGA,0.11
2,CCGGAAGA,0.389
3,ATACTAAT,-0.00279
4,CATTTAGG,-0.174
5,CTCAGATA,-0.00864
6,ACGTCGGC,0.307
7,AGTCCCGC,0.15
8,CTTTCCCA,-0.053
9,ATAGCCGC,0.236
10,CGGAAAAC,0.37
11,ACTGCCGA,0.407
12,TCCGCAGA,0.0922
13,GTACTGAC,-0.0527
14,GGCCGAAA,0.319
15,ATCCGCAG,0.285
16,AATCAGGC,-0.174
17,TCAGATAA,-0.0704
18,CTCTTTGA,-0.285
19,ACGATACG,-0.314
20,ACATCCCA,-0.0846
21,CTCGGCTC,0.422
22,TCCGCCGA,0.403
23,CACGGAGA,0.14
24,CCCCGATA,0.145
25,AGAATTGA,-0.194

row,Sequence,PBM E-score
1,AATATTCC,0.347
2,AACGGATA,0.439
3,ACTCGGTC,0.204
4,ACTAGCAG,-0.298
5,ACGGATCC,0.352
6,CCGCTTTA,0.138
7,CCCGCAAC,0.228
8,GGCCGGAA,0.371
9,CTCGGAAC,0.485
10,AAAAAGGT,-0.106
11,GTTTCGTA,0.128
12,CGATTCTC,0.0534
13,AACGTTCG,0.113
14,CCGTGAAA,0.145
15,CAGGCGAG,-0.294
16,AGTGCGAC,0.0915
17,CTCGGGCA,0.325
18,CGGAATAA,0.384
19,CTCTGAAC,-0.174
20,GAGTAATC,-0.0725
21,CCAAACAG,-0.345
22,CTATCCCA,-0.135
23,AAGGATAG,0.00922
24,ATCCGAAC,0.475
25,TCTGCAAA,-0.122

row,Sequence,PBM E-score
1,AATTTCCG,0.425
2,ATGCGAGA,-0.117
3,AGGATACC,0.0351
4,ATCTATGG,-0.184
5,ACCGAGCT,0.365
6,CCGAGTCC,0.403
7,AATTCTTA,-0.0318
8,CCACTCTC,0.0625
9,AGCGTAGG,-0.0217
10,ATCTATCA,-0.0983
11,ACATCCGC,0.382
12,ACCTCGTA,0.0536
13,CCCAGAGC,-0.299
14,ACCTCGCC,-0.0213
15,CGCATCCA,-0.126
16,CGGGTATA,0.418
17,AGCGCTCG,-0.0312
18,TCGCATAA,-0.0545
19,ATCGGCAG,0.321
20,ACGGAAGA,0.349
21,CCCGAAAG,0.393
22,AGTTAGGA,-0.167
23,GGGTCGGA,0.392
24,ACCCCGAA,0.369
25,CCAGACTA,-0.229

row,Sequence,PBM E-score
1,AATCCGGG,0.306
2,ATCGGTAA,0.336
3,ATACCGAG,0.377
4,ACCTCGAA,-0.105
5,CCCGAAGG,0.394
6,ACCAAGGA,0.00373
7,CTCCTGGC,-0.113
8,TATACCGA,0.383
9,ATTATCCC,0.0679
10,CTCTCGGA,0.452
11,AAAGCTCA,-0.202
12,CCGAAACA,0.364
13,CCGAGTTC,0.396
14,AGGTTGCG,-0.269
15,CCCCGCTC,-0.0289
16,ATCGGCAC,0.34
17,GCTTCCAA,-0.147
18,ATCGGATA,0.467
19,GGGAACAA,0.225
20,CCGAACGC,0.415
21,CTCGGTAA,0.431
22,ACGAGGTC,-0.278
23,GGCGGAAA,0.277
24,ATGCGGAG,0.0793
25,CTAGGATA,-0.0673

row,Sequence,PBM E-score
1,GGGAACCA,-0.0292
2,CAACCACC,0.0572
3,CTATCCAC,-0.0315
4,ATCGGAGG,0.199
5,ATTGATCG,0.0261
6,AGAGTTAC,-0.165
7,GGGATCAC,-0.0541
8,GCCACCGC,-0.0977
9,AGTTTCCG,0.437
10,AGTGATTG,-0.0135
11,TAACCGAA,0.431
12,GGTCCGAA,0.416
13,ATCTATAC,0.0424
14,GGGACCGA,0.265
15,ACAGCCAA,-0.135
16,CTCGGAGC,0.395
17,ATTGCCGC,0.121
18,CATACGGG,0.152
19,CCGAGAAG,0.386
20,AACCGCGG,0.291
21,CGGATCCC,0.38
22,CACGGGTA,0.333
23,TCCGAAGA,0.458
24,GTCGAACA,-0.044
25,CCTCCGGA,0.307

row,Sequence,PBM E-score
1,CCATCCGC,0.28
2,CGACTTGA,-0.0925
3,ACATCCAG,-0.261
4,TACCCGGA,0.415
5,AAACTCGC,-0.0551
6,AACGAGGT,-0.293
7,ATACCAGC,-0.121
8,CCGAAAGC,0.377
9,AAGGGTTC,-0.14
10,GATTCCGA,0.444
11,CTCCGAAC,0.427
12,CTATCGTA,-0.199
13,AATCGGCT,0.344
14,ATGGTCGC,-0.0565
15,CAGGGCAC,-0.15
16,TACCGGAA,0.394
17,TTACCGAA,0.424
18,TGGAATAA,0.072
19,AAACTCGG,0.419
20,TATAGCCA,-0.113
21,AGGATGTA,-0.177
22,ACATCAAA,-0.0159
23,GTTTCGAA,-0.145
24,AACATCCC,0.232
25,CCGAATTC,0.398

row,Sequence,PBM E-score
1,GTTTGCAA,-0.113
2,CTAAATCC,0.205
3,CTCTCGAC,-0.293
4,TCGAGGAA,-0.13
5,ATTTGAGG,-0.0518
6,CTCGGGGA,0.349
7,CGCCGGAC,0.146
8,ACGAGCGG,0.0575
9,ACGAGAAC,-0.149
10,ACAGCCGA,0.383
11,AACGGATG,0.304
12,ACGAGCTC,0.0375
13,AGTATCAT,0.0471
14,CTATCCGA,0.469
15,CAACATCC,0.213
16,AGCCCGAC,0.0817
17,CGGCTAAA,0.388
18,CCGAACTA,0.395
19,AGATTCCC,0.127
20,CAGAAAGC,-0.131
21,AGAGTGCG,-0.164
22,GTAGCCAA,-0.025
23,TGATCGAA,-0.125
24,ACGGGACA,0.276
25,CATGCCAA,-0.257

row,Sequence,PBM E-score
1,CCGGATTA,0.319
2,ACGGATAG,0.381
3,CACCTCCA,-0.167
4,TGGATGAA,-0.185
5,TGAGTGAA,-0.295
6,ACCGGAAT,0.294
7,ATTAGCCA,-0.26
8,TGAGAACA,-0.212
9,CGGGTACC,0.312
10,CTCAAGGC,0.065
11,AGGATACG,-0.23
12,CATGTTCC,0.115
13,CAGCTTTC,-0.0811
14,ATTCCGAG,0.472
15,GACGAGGC,-0.0506
16,CCTTGGAG,-0.196
17,CTTCGGTC,0.234
18,ATCGAGAA,-0.157
19,ATCGGCTC,0.279
20,CGTCGGAC,0.269
21,ATTCAACC,0.00448
22,CCTCTTAA,-0.0505
23,AAGGCCTT,-0.207
24,AGCCCGAG,0.231
25,CCGAGCTC,0.435

row,Sequence,PBM E-score
1,TACCGGTA,0.149
2,ACTTCCCA,-0.158
3,TCAACCGA,0.291
4,AGTTCCTA,0.00074
5,CCCCCGAC,0.175
6,GCAACGAC,0.0391
7,GGGAAGGA,0.0823
8,CCGAACAA,0.425
9,AACAGGAA,-0.219
10,CTTCGGAC,0.386
11,CTACGAGC,-0.133
12,GTTCGGCA,0.418
13,GCGGGAAA,0.306
14,CTCGGCGA,0.397
15,AAATGCGT,-0.129
16,ACACAACC,-0.0108
17,CTCTCGCA,-0.148
18,CTTCGGGC,0.291
19,CTGCCGAA,0.411
20,CCTGGCAC,-0.00805
21,TCCGAGGA,0.453
22,CCGCCGAG,0.394
23,ATTCCGTC,0.285
24,ATCGGAAA,0.424
25,AACCCGAA,0.387

row,Sequence,PBM E-score
1,AGCGAAAT,0.0212
2,AGCTCGGC,0.412
3,CCACGGCG,-0.0429
4,AGCAACTC,-0.0301
5,ACCATAGC,-0.123
6,CCCGGACC,0.26
7,GTAGCCGA,0.4
8,TATCCCAA,0.0571
9,AGCGGAAT,0.141
10,AGCCGACG,0.353
11,CCCTCGTA,-0.114
12,CGTTCCAA,-0.0817
13,CCGACGCG,0.397
14,ACTCATTG,-0.0916
15,CGCCGGAG,0.168
16,CAACCCGA,0.33
17,CGGTCTGC,-0.0321
18,GTGTAAAA,-0.0759
19,AACTGAAA,-0.121
20,GACCGGAA,0.316
21,CCGAACGG,0.413
22,TACTCGCA,-0.0584
23,AGCTCGCG,-5e-05
24,AATATAAC,0.109
25,ATCTCGAG,-0.0973

row,Sequence,PBM E-score
1,CACGGCTA,0.299
2,CCAGGCTA,-0.289
3,GTTGCCGA,0.458
4,ACGGAACA,0.326
5,CCCAATCC,0.0104
6,CAATGTAA,0.112
7,ACCCGATC,0.333
8,CTAGCCGA,0.455
9,CGGGCTGA,0.0911
10,ACGAGCAC,-0.133
11,GTACCCGA,0.437
12,TCCAAAAA,0.0234
13,CACACTGG,-0.18
14,CTGACGCA,-0.298
15,GGATCGAA,0.214
16,CCGACCCC,0.214
17,ACGAGACC,-0.0429
18,ACTGTCTG,-0.0825
19,AAGAGGCA,-0.186

# Source: the supplement of paper PMC3334620
